Bioassay records (PubChem)
USP2a inh: qHTS Assay for Inhibitors of Ubiquitin-specific Protease USP2a. hit rate 0.1% among 60,000. Ubiquitin carboxyl-terminal hydrolase 2 (Homo sapiens), O75604. Potency, µM (series often up to 38.3 µM), for inactives: top-dose activity change, negative = inhibition, most hits filed as inhibitors. USP2a enzymatic assay, qHTS inhibition; also: nearly all actives have a fitted effect of over 60% in size
Target sequence (O75604 whole entry, looked up): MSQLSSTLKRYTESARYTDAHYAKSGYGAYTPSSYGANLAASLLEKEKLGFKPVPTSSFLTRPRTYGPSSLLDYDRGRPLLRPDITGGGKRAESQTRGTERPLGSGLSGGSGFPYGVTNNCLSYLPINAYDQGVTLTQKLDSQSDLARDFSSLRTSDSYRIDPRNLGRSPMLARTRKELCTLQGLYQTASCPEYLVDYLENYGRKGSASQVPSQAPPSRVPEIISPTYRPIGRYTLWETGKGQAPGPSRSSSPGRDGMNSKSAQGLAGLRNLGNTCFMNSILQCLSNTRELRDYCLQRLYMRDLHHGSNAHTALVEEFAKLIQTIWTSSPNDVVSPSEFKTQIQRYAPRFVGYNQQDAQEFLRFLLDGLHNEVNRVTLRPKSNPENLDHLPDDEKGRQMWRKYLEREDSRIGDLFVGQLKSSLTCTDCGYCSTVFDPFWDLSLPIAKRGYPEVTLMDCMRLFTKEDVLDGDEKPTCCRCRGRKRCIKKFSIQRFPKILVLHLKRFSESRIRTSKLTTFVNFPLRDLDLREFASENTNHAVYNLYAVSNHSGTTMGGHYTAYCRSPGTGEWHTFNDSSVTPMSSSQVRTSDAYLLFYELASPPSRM
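20 nM USP2 core + cpd, 30 min RT; add 20 nM Ub-PLA2/20 uM NBD C6-HPC; read Ex460/Em535 at 0 h and 2.5 h. Normalized to NEM; qHTS curve fit/classification.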
TSHR ag: qHTS Assay for Agonists of the Thyroid Stimulating Hormone Receptor; Thyrotropin receptor (Homo sapiens), P16473; HEK293-CNG-TSHR cells (CNG channel as cAMP sensor), membrane potential dye, cAMP; Potency, µM (top dose mostly 57.1 µM), for inactives: at the highest dose activation, usual class: activators; hit rate 0.48% among 73,000; active = well fitted activation curve with a large enough effect in the main read-out, with a control signal flat, not every such curve was filed as active; inconclusive = small, poorly fitted or top-dose-only effect, or a change in a side signal; inactive = no such curve, though single readings can be large or run the other way; % of control where 0% means no effect;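 also: the control signal comes from parental cells without the receptor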
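HEK 293 cells stably expressing TSHR and a cAMP-gated CNG channel; parental CNG-only cells as counterscreen. Cells preloaded 60 min with membrane potential dye plus 100 uM RO 20-1724, then compound 30 min; fluorescence read at 590 nm.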
UbGFP stabilizer: Ubiquitin-GFP Assay | 67,000 tested, under 10 active | Ubiquitin-GFP reporter cells, proteasome inhibition, GFP fluorescence; response scale: untreated = 0%, 10 µM MG-132 = 100% | Potency, µM (highest dose often 45.9 µM), for the others: at the highest dose activation (GFP accumulation), actives largely listed as activators | AID 526, 2006; active = well fitted activation curve with a large enough effect, not every such curve was filed as active; inconclusive = small, poorly fitted or top-dose-only effect, or another doubt; inactive = no such curve, though single readings can be large or run the other way
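Proteasome blockade was scored as a rise in GFP-expressing U2OS cells carrying a ubiquitin(G76V)-GFP construct, imaged after 4 hr compound treatment at 37 °C across a 46 uM–2.9 nM series.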
HEK293 cAMP ctrl: qHTS Assay for Agonists of the Thyroid Stimulating Hormone Receptor: Activators of Intracellular cAMP Concentrations in Parental HEK 293 | AID 938, 2007 | parental HEK293 CNG cAMP sensor, membrane potential fluorescence | hit rate 2.5% among 73,000 | Potency, µM (titrated, usually from 57.1 µM), for the others: at the top dose activation, usual class: activators; also: % of control where 0% means no effect; nearly all actives have a fitted effect of over 55% in size
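Counterscreen for endogenous-receptor signalling: CNG-channel HEK 293 cells report cAMP rise by membrane depolarization. After 60 min dye equilibration with 100 uM RO 20-1724, compounds incubated 30 min before bottom-read fluorescence at 590 nm.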
Bst PK mod: Pyruvate Kinase; hit rate 1.2% among 51,000; Potency, µM; purified pyruvate kinase, luminescence ATP production; ribose 5-phosphate activator present at AC10; in the data active = potency below about 11 µM; inconclusive = mostly about 12 µM to 25 µM;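 the screen sought inhibitors and activators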;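 also: scaled between full activation by ribose 5 phosphate and full inhibition by luteolin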
GBA mod: Glucocerebrosidase | purified enzyme, resorufin glucoside fluorescence (screen aimed at inhibitors), 20 min | Potency, µM | hit rate 1.1% among 48,000 | AID 360, 2006; in the data active = potency below about 15 µM; inconclusive = mostly about 16 µM to 33 µM;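 also: the screen sought inhibitors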
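Wild-type enzyme at 0.2 nM final in 50mM citric acid/KH2PO4, 10mM sodium taurocholate, 0.01% tween-20, pH 5.9, with resorufin beta-D-glucopyranoside at 30 uM final. Compounds titrated, 20 min at RT, red fluorescence read; AC50 from titration.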
* = called active by the depositor; i = inactive; ? = inconclusive; . = no result given; [ ] = remark or other dose. Rows were chosen to be rich in hits. Some 4.1% of all compounds tested hit in one or more screens of this group. Unless noted, calls follow the shape of the dose curve; as a rule, active = well fitted curve in the direction sought with a large enough effect; inconclusive = small, poorly fitted or top-dose-only effect, or another doubt; inactive = no such curve, though single readings can be large; an effect the other way counts as inactive or inconclusive. Potency is read from the fitted curve at half-maximal effect.

SMILES	USP2a inh	TSHR ag	UbGFP stabilizer	HEK293 cAMP ctrl	Bst PK mod	GBA mod
Cc1ccc(S(=O)(=O)N2CCC(C(=O)NC3CCCCCC3)CC2)cc1	-2%[7.66 µM]	15%[11.4 µM]	-2%[9.17 µM]	2%[11.4 µM]	.	.
CC(=O)OC1CC[C@]2(C)C(CC(OC(C)=O)[C@@]3(C)C4=CC(=O)OC(c5ccoc5)[C@]4(C)CCC23)C1(C)C (some centres undefined)	47%	.	.	.	.	.
COC(=O)c1ccc(C(NC(=O)OCc2ccccc2)/C(=C/[C@@H](C)C(=O)NCc2ccncc2)c2cccnc2)cc1 (some centres undefined)	.	7%	.	1%	.	.
O=C(c1ccncc1)N1CCC2(CCCN(Cc3ccncc3)C2)CC1	6%	-57%	-4%	13%	.	.
CCC(C)C(=O)N1CCc2cc(-c3csc(N)n3)ccc21 (centres undefined)	10%	-9%	-3%	-7%	8.1*	?
CCOC(=O)c1ccc(NC(=O)Nc2ccc3c(c2)OCCO3)cc1	34%	-29%	3%	-16%	.	>77
Nc1nccc(Nc2ccc(S(N)(=O)=O)cc2)n1	.	-4%[11.4 µM]	-1%[9.17 µM]	13%[11.4 µM]	.	.
Cc1nc2cncnc2n(Cc2ccccc2Cl)c1=O	135%	38%	11%	41%[0.457 µM]	.	.
CC(C)CCNC(=O)C(c1ccco1)N(C(=O)Cn1nnc2ccccc21)c1ccc2c(c1)OCO2 (centres undefined)	-4%	22%	-5%	26%	>57	8.2*
O=C(O)CCNCC(=O)O	.	-5%[11.4 µM]	1%[9.17 µM]	-3%[11.4 µM]	.	.
COc1ccc2c(C)cc(SCC#N)nc2c1	5%	?	-3%	32µM*	i	>77
COc1cccc(NC(=O)c2ccccc2-c2nc(-c3ccccc3)no2)c1	11%	?	-12%	10µM*	>57	>77
Cc1ccc(OCC(=O)Nc2cccc(-c3nnc(-c4ccccc4)o3)c2)cc1	25%	?	19%	?	>57	8.6*
COC(=O)/C=C\CCc1coc(/C=C\CNC(=O)OC)n1	.	-5%[11.4 µM]	.	1%[11.4 µM]	.	.
Cn1c(=O)c(-c2ccc(Cl)cc2)nc2cnc(OCc3ccccc3)nc21	59%	5%	1%	-5%	.	.
Cc1ccccc1-c1nc(N2CCN(C)CC2)c2ccccc2n1	28%	12%	-7%	18%	.	.
CCOC(=O)c1c(-c2ccc(C)o2)csc1NC(=O)CSc1nnc(C)s1	3%	?	-4%	32µM*	>57	>77
CCOc1ccccc1OCc1nn2c(-c3ccc(C)cc3)nnc2s1	16%	?	-5%	25µM*	?	>77
O=C(Nc1cccc(F)c1)N1CC[C@@]2(CCCNC2)C1	33%	17%	-17%	6%	.	.
O=C(CSc1nc2ccccc2nc1SCC(=O)N1CCCCC1)N1CCCCC1	.	25µM*	.	17%	.	.
CCC(Oc1ccccc1)C(=O)Nc1ccccc1OC (centres undefined)	-18%	?	0%	32µM*	.	.
O=C(CSc1nnc(COc2ccc(Cl)cc2)n1Cc1ccco1)c1ccccc1F	1%	?	-2%	25µM*	>57	>77
CN(Cc1cccs1)c1ncnc2sccc12	2%	?	-1%	16µM*	>57	>77
COC(=O)c1cccc(NC(=O)c2ccc(S(=O)(=O)N3CCN(C)CC3)cc2)c1	2%	-2%	6%	4%	>57	?
COc1cccc(Cn2c(=O)c(CCc3ccccc3)nc3cnc(OC)nc32)c1	5%	?	-6%	16µM*	.	.
SMILES	USP2a inh	TSHR ag	UbGFP stabilizer	HEK293 cAMP ctrl	Bst PK mod	GBA mod
Clc1ccc(-c2nn3cnnc3s2)c(Cl)c1	5%	27%	.	13%	10*	>77
Cn1c(/C(C#N)=C(\O)COc2ccc3ccccc3c2)nc2ccccc21	13%	?	-3%	16µM*	>57	>77
Cn1c(=O)c(-c2ccc(Cl)cc2)nc2cnc(Oc3cccc(Cl)c3)nc21	32%	-4%	-5%	9%	.	.
COc1ccc2c(c1)OCC(Cc1ccc(OC)c(OC(C)=O)c1)C2=O (centres undefined)	-8%	.	.	.	.	.
CCOC(=O)c1sc(NC(=O)CSc2nncs2)c(C(=O)OCC)c1C	1%	?	7%	25µM*	>57	9.6*
COc1ccccc1-c1cc(C(F)(F)F)nc(S(=O)(=O)CCCC(=O)Nc2cc(C)on2)n1	-5%	21%	0%	5%	>57	9.4*
CCn1c(SCC(=O)N2CCN(c3ccccc3)CC2)nc2c(c1=O)SC(C)C2 (centres undefined)	.	?	-4%	25µM*	.	.
COC(=O)[C@@]1(Cc2ccc(OC)cc2)[C@H]2c3cc(C(=O)N4CCCC4)n(Cc4cc(C)n(C)n4)c3C[C@H]2CN1C(=O)c1ccccc1	.	?	.	13µM*	.	.
N#C[C@@H](N=Nc1ccccc1C(=O)O)C(N)=O	.	-3%[11.4 µM]	-3%[9.17 µM]	4%[11.4 µM]	.	.
Cc1c(N=C/C=C2\N(C)c3ccccc3C2(C)C)c(=O)n(-c2ccccc2)n1C	5%	7%	-6%	-1%	>57	.
N=c1n(CCO)c2ccccc2n1Cc1ccc(Cl)cc1	.	14%	0%	23%	>57	?
CSc1nc(SCC(=O)NCc2ccco2)c2c3c(sc2n1)CN(C)CC3	9%	6%	2%	-24%	>57	>77
COc1cccc(NC(=O)c2ccccc2-c2nc(-c3ccc(Cl)cc3)no2)c1	19%	?	7%	?	>57	>77
CCc1c(C(=O)Nc2ccc(OC)c(Cl)c2)[nH]c(C)c1C(C)=O	9%	9%	11%	-8%	3.1*	>77
CCc1nnc(NC(=O)CSc2nnc(-c3ccoc3C)n2-c2ccc(C)cc2)s1	15%	16µM*	-3%	22%	>57	.
CCOC(=O)N1CCN(C(=O)c2cnn3c(C(F)F)cc(-c4ccc(C)cc4)nc23)CC1	41%	?	4%	?	>57	>77
O=C(NCCc1ccccc1)C1CCN(S(=O)(=O)N2CCCC2)CC1	0%	?	-1%	25µM*	>57	?
CCCCC(=O)Nc1cc2nn(-c3ccc(OC)cc3)nc2cc1C	5%	-2%	-2%	9%	>57	>77
O=C(Nc1cccnc1)c1ccc(Oc2ccccc2)cc1	10%	22%	-3%	18%	i	15*
Cc1nnc(NC(=O)C2CCN(c3nnnn3-c3ccccc3)CC2)s1	4%	3%	-1%	10%	>57	8.7*
CN1CCN(c2ccc(Cl)cc2NS(=O)(=O)c2ccccc2Cl)CC1	17%	8%	2%	17%	>57	13*
O=C(CCC1CCCCC1)Nc1c2c(nn1-c1ccc(F)cc1)CS(=O)(=O)C2	17%	?	2%	3.2µM*	>57	>77
O=C1c2ccccc2C(=O)c2c(NC3CCCCC3)ccc(Nc3ccc(S(=O)(=O)O)cc3)c21	.	-3%[11.4 µM]	5%[9.17 µM]	-11%[11.4 µM]	.	.
